# The panel holds about 83,000 compounds, 20% with a hit somewhere; the sample as a whole holds those more often.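 Single-concentration screen, 48 h exposure, 96-well plates. Endpoint: percent growth. Below 10 = active.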 Unmarked numbers belong to inactive results. The source made the active and inactive calls.
# Assays:
# Assay in all cases: NCI-60 one-dose screen, 48 h (100 = growth as untreated, 0 = no growth, -100 = all killed)
# Conditions in all cases: 10 µM unless noted
# HCT-15 colon = test system: HCT-15 colon
# HT29 colon = test system: HT29 colon
# SNB-75 CNS = test system: SNB-75 CNS
# U251 CNS = test system: U251 CNS
# PC-3 prostate = test system: PC-3 prostate
# UACC-62 melanoma = test system: UACC-62 melanoma
# LOX IMVI melanoma = test system: LOX IMVI melanoma
# SK-MEL-28 melanoma = test system: SK-MEL-28 melanoma
# SK-MEL-5 melanoma = test system: SK-MEL-5 melanoma
SMILES,growth (HCT-15 colon),growth (HT29 colon),growth (SNB-75 CNS),growth (U251 CNS),growth (PC-3 prostate),growth (UACC-62 melanoma),growth (LOX IMVI melanoma),growth (SK-MEL-28 melanoma),growth (SK-MEL-5 melanoma)
Nc1nc(N)c(-c2ccc(Cl)c(Cl)c2)c(CBr)n1,43%,34.2%,95%,65.4%,65.2%,57%,34.9%,103%,
O=C(N/N=C/c1ccc(Cl)cc1)c1[nH]c2ccc(Cl)cc2c1-c1ccccc1,11.2%,19.4%,70.5%,10.4%,17.2%,,19%,,-36.6% (active)
c1ccc(-c2oc(-c3ccccc3)c(CN3CCCCC3)c2CN2CCCCC2)cc1,19.4%,10.9%,55.6%,25.2%,19.6%,37.6%,22.3%,10.1%,-87% (active)
CCOC(=O)C1=C(c2ccccc2)N=C2SC=C(c3ccc(Cl)cc3)N2C1c1ccc(Br)cc1 (configuration not stated),80.8%,82.2%,81.7%,85.8%,40.6%,67.7%,84.8%,,67.7%
